Results: PMC5540273 (PLoS ONE, 2017)

Key:
Settings in all cases: concentration: 1 μM, replicates: in singlicate; n = 1
[1] = system: CAMK2D
[2] = system: CAMK2G
[3] = system: CAMK4
[4] = system: CAMKK1
[5] = system: CAMKK2
[6] = system: CASK
[7] = system: T1, CDC2L1
T1 construct: gene CDK11B

[8] = system: CDC2L2
[9] = system: T2, CDC2L5
T2 construct: gene CDK13

[10] = system: T3, CDK11
T3 construct: gene CDK19

[11] = system: CDK2
[12] = system: CDK3
[13] = system: CDK4-cyclinD1
[14] = system: CDK4-cyclinD3
[15] = system: CDK4
[16] = system: CDK5
[17] = system: CDK7
[18] = system: CDK8
[19] = system: CDK9
[20] = system: CDKL1
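Further: KINOMEscan kinase panel screen.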

SMILES	%Inh [1]	%Inh [2]	%Inh [3]	%Inh [4]	%Inh [5]	%Inh [6]	%Inh [7]	%Inh [8]	%Inh [9]	%Inh [10]	%Inh [11]	%Inh [12]	%Inh [13]	%Inh [14]	%Inh [15]	%Inh [16]	%Inh [17]	%Inh [18]	%Inh [19]	%Inh [20]
COc1ccc(NC(=O)c2ccc(-c3cc(-c4nnc(C)o4)ccc3C)cc2)cc1 [GW595885]	0%	8%	0%	0%	0%	21%	0%	0%	0%	0%	0%	22%	14%	0%	0%	0%	0%	9%	0%	0%
C[C@@H]1CCN(C(=O)CO)C[C@@H]1N(C)c1ncnc2[nH]ccc12	0%	13%	20%	4%	11%	0%	0%	0%	0%	6%	0%	0%	0%	0%	0%	4%	20%	0%	9%	12%
CCC(CC)(CC)n1cnc2c(N)ncnc21 [SKF-97620]	0%	0%	8%	0%	0%	42%	0%	0%	20%	0%	0%	3%	0%	0%	28%	5%	22%	30%	0%	13%
O=C(Nc1n[nH]c2nc(-c3ccco3)c(Br)cc12)c1ccc(CN2CCCC2)cc1.O=C(O)[C@H](O)[C@@H](O)C(=O)O [SB-742352]	0%	0%	0%	0%	0%	0%	0%	0%	0%	0%	0%	0%	0%	0%	0%	0%	0%	0%	0%	24%
Cl.O=S(=O)(c1cccc(F)c1)c1ccc(Nc2ncnc3cc(Br)sc23)cc1Cl [GSK306886]	9%	0%	0%	0%	20%	47%	3%	20%	0%	0%	6%	44%	0%	7%	17%	0%	0%	0%	6%	19%
OCCOCCn1ccc2ncnc(Nc3ccc(Oc4cccc(Cl)c4)c(Cl)c3)c21	0%	0%	0%	0%	0%	0%	0%	0%	0%	0%	0%	0%	0%	0%	0%	0%	0%	0%	0%	0%
O=C(Nc1ccccc1F)NC1CCN(c2ccnc(Nc3ccc(F)cc3)n2)C1 (centres unmarked) [GSK1379722]	0%	12%	0%	0%	3%	17%	0%	0%	0%	19%	0%	16%	0%	2%	31%	0%	0%	22%	0%	18%
O=C(CCO)NCCn1ccc2ncnc(Nc3ccc(Oc4cccc(C(F)(F)F)c4)c(Cl)c3)c21	0%	0%	0%	0%	7%	0%	0%	0%	0%	0%	0%	0%	0%	0%	0%	0%	0%	6%	0%	15%
FC(F)(F)c1ccc(-c2nn3ncccc3c2-c2ccnc(Nc3cccc(C(F)(F)F)c3)n2)cc1 [GW828205]	0%	0%	17%	6%	0%	0%	0%	3%	0%	0%	1%	0%	2%	0%	0%	0%	0%	32%	0%	55%
Cl.Cl.c1ccc(-c2cc3ccncc3cc2OC2CCNCC2)cc1 [GSK1122999]	26%	20%	43%	0%	30%	16%	15%	5%	0%	12%	0%	10%	0%	0%	11%	0%	0%	15%	2%	10%
